# Measured values: PubChem BioAssay
# Where “and” joins values, the source holds several entries; their conditions need not be identical. Equal entries are not always repeated. Results filed as inconclusive are left out. Calls of active or inactive are those of the source. Cut-off read from the data, not from the text of the source, unless noted: active = inhibition above about 80%; inactive = the rest.
# Tests used:
# [1] = kinase inhibitors against Plasmodium liver-stage infection, cell-based, known kinase inhibitor set, luminescence, hepatoma host viability (AID 624392; call rule not given here;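 note: infected cells incubated roughly two days before readout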); conditions: Plasmodium liver stage in hepatoma cells, luciferase luminescence, concentration not given here; liver cell % of control: measured here: host liver cell viability; parasite % of control: stronger effect = lower value
# [2] = liver-stage malaria parasite growth inhibition, primary screen, cell-based, HepG2, luciferase luminescence, HepG2 viability (AID 624349; in the data active = parasite load remaining mostly below about 12%, no sharp cut-off; inactive = mostly above about 10%;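 note: 100% = mean of DMSO negative control wells on the same plate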); conditions: P. berghei liver stage in HepG2, luciferase luminescence, concentration not given here; parasite load remaining: stronger effect = lower value; viability: measured here: HepG2 viability without parasites
# [3] = growth inhibition of DIPG glioma cells, dose response, cell-based, SU-DIPG-XIII, MIPE5.0, CellTiter-Glo, qHTS (AID 1347064; cut-off not given, nearly all actives have AC50 up to about 23 µM;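 for AC50: cells exposed to compound for 48 hours before the viability read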); conditions: SU-DIPG-XIII viability, CellTiter-Glo ATP luminescence
# [4] = phospholipid biosynthesis inhibitors in animal cells, primary screen, cell-based, LOPAC library, screen 4 (AID 1347384; call rule not given here); conditions: phospholipid biosynthesis inhibition screen, at 10 µM
# [5] = circadian clock period modulators, cell-based, LOPAC library, luminescence reporter (AID 2774; call rule not given here;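 note: values are relative to mean of DMSO wells on each plate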); conditions: circadian reporter cells, at 7 µM, actives lie on both sides
# [6] = test system: Hepatitis C virus NS3 helicase; assay: HCV NS3 helicase inhibitors, primary screen, biochemical, fluorescence polarization, LOPAC1280 library (AID 687035; in the data active = inhibition above about 37%); conditions: Purified HCV NS3 helicase, Cy5-dT15 ssDNA binding fluorescence polarization; stronger effect = higher value; concentration not given here
# [7] = Cy5 fluorescence quenching or enhancement artefacts, artefact control for HCV NS3 helicase inhibitor project, biochemical, LOPAC1280 (AID 687037; call rule not given here); conditions: Cy5-DNA-NS3h complex fluorescence interference counterscreen
# [8] = inhibitors of Cryptococcus chitosan production, flow cytometry, Cibacron Brilliant Red staining (AID 1347148; call rule not given here;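 note: compound exposure lasted three days at 37 degrees C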); conditions: Cryptococcus neoformans chitosan, stronger effect = lower value; at 10 µM unless noted
# [9] = viability rescue of complex I mutant cybrids, primary screen, cell-based, galactose medium, ATP luminescence (AID 1645843;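 active = z-score of at least 1.8 in each of two replicates, scored against plate mean and spread of sample wells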;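 note: positive z means more ATP and so rescue of galactose-driven cybrid death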); conditions: complex I mutant cybrid cells, 72 h, stronger effect = higher value
# [10] = CRL2098 osteosarcoma cell growth inhibition, synergistic combos for chromothripsis tumors, BGB or cisplatin IC20 combos (AID 1671454); conditions: CRL2098 osteosarcoma cells, drug combinations, stronger effect = higher value;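 note: cells exposed for 96 h before readout; 0% = vehicle DMSO and 100% = killing by high DMSO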
# [11] = HD-MB03 medulloblastoma cell growth inhibition, synergistic combos for chromothripsis tumors, BGB or cisplatin IC20 combos (AID 1671455; in the data active = inhibition above about 83%;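 note: 0% = vehicle DMSO and 100% = high DMSO as cytotoxic control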); conditions: HD-MB03 medulloblastoma cells, stronger effect = higher value
# [12] = UWB1.289 ovarian carcinoma cell growth inhibition, synergistic combos for chromothripsis tumors, BGB or cisplatin combos (AID 1671456); conditions: UWB1.289 ovarian carcinoma cells, stronger effect = higher value;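 note: cells exposed to compound for four days; 0% = vehicle DMSO and 100% = killing by high DMSO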
# [13] = LFS_MB_2R medulloblastoma cell growth inhibition, synergistic combos for chromothripsis tumors, cisplatin combos (AID 1671457); conditions: LFS_MB_2R medulloblastoma cells, stronger effect = higher value;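 note: cells exposed to compound for four days before readout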
# [14] = UWB1.289_BRCA1 ovarian cancer growth, cell-based, BGB or cisplatin combinations (AID 1671459); conditions: UWB1.289 BRCA1 ovarian carcinoma, drug combinations, stronger effect = higher value
# [15] = human astrocyte viability loss, single and combined drugs, cytotoxicity control for chromothriptic childhood tumor combination screen, cell-based, BGB or cisplatin IC20 combos (AID 1671460); conditions: Human astrocytes, drug combinations, stronger effect = higher value;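 note: cells exposed to compounds for 96 hours before viability readout; 0% = vehicle and 100% = killing control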
# [16] = measured here: combination with BGB at IC20, at 0.5 µM
# [17] = measured here: combination with cisplatin at IC20, at 0.5 µM
# [18] = measured here: combo with BGB at IC20, at 0.5 µM
# [19] = measured here: combo with cisplatin at IC20, at 0.5 µM
# [20] = measured here: inhibition with BGB combination, at 0.05 µM
# [21] = measured here: inhibition with cisplatin combination, at 0.05 µM
# [22] = measured here: combination with cisplatin, at 0.5 µM
# [23] = measured here: combination with cisplatin, at 5 µM
# [24] = BGB combination, concentration series, at 5 µM
# [25] = cisplatin combination, concentration series, at 5 µM
# [26] = measured here: combo with BGB IC20, at 0.5 µM
# [27] = measured here: combo with cisplatin IC20, at 0.5 µM
compound,measurement,setting,value
Cn1cc(-c2ccc3nnc(C(F)(F)c4ccc5ncccc5c4)n3n2)cn1,liver cell % of control,[1],86.8% and 81.6% and 92.2%
same,parasite % of control,[1],347% (inactive) and 352% (inactive) and 281% (inactive)
Cc1cc(C(C)Nc2ccccc2)c2nc(N3CCOCC3)cc(=O)n2c1 (stereo not drawn),parasite load remaining,[2],33.1% (inactive)
same,viability,[2],62.4%
same,liver cell % of control,[1],99% and 87.4% and 105%
same,parasite % of control,[1],84.7% (inactive) and 70.8% (inactive) and 54.4% (inactive)
COc1cc(OC2CCN(C)CC2)ccc1Nc1ncc2c(n1)n(C1CCCC1)c(=O)n2C,AC50,[3],18.6 µM (active)
COc1ccc(Cc2nccc3cc(OC)c(OC)cc23)cc1OC,outcome,[3],inactive
same,outcome,[4],inactive
OCc1ccc(-c2nn(Cc3ccccc3)c3ccccc23)o1,period change,[5],-0.37 h (inactive)
same,inhibition,[6],0% (inactive)
same,fluorescence ratio (interference),[7],1 (inactive)
same,fold fluorescence,[8],11.2 [at 164.3 µM] (inactive)
same,outcome,[4],inactive
same,z-score,[9],-0.46 (inactive)
Cc1cnc(CNC(=O)c2c(=O)c3ccc(N4CCCN(C)CC4)nc3n3c2sc2ccccc23)cn1,outcome,[3],inactive
same,inhibition,[10]; at 0.5 µM,31.8% (inactive) and -46.4% (inactive)
same,inhibition,[10]; [16],40.6% and -32.3%
same,inhibition,[10]; [17],37% and -70.3%
same,inhibition,[11]; at 0.5 µM,51.2% (inactive) and 21.9% (inactive)
same,inhibition,[11]; [18],53.1% and 31.3%
same,inhibition,[11]; [19],36.7% and 11.5%
same,inhibition,[12]; at 0.5 µM,39.7% (inactive) and 9.86% (inactive)
same,inhibition,[12]; [20],-5.3% and -40%
same,inhibition,[12]; [21],-10.5% and -7.68%
same,inhibition,[13]; at 0.5 µM,-14.9% (inactive) and -31.5% (inactive)
same,inhibition,[13]; [22],-16.1% and -30.8%
same,inhibition,[13]; [23],108% and -28.8%
same,inhibition,[14]; [24],117% and 38.3%
same,inhibition,[14]; at 0.5 µM,44.8% (inactive) and 2% (inactive)
same,inhibition,[14]; [25],122% and 71.6%
same,inhibition,[15]; at 0.5 µM,45.8% (inactive) and 19.7% (inactive)
same,inhibition,[15]; [26],41.5% and 16.4%
same,inhibition,[15]; [27],31.2% and 2.96%
COCCNCCCn1c(C(=O)CF)c(-c2ccc(C)cc2)c2c(N)ncnc21,parasite % of control,[1],34.2% (inactive) and 108% (inactive) and 115% (inactive)
same,outcome,[3],inactive
C=C1c2cccc(O)c2C(O)=C2C(=O)[C@@]3(O)C(O)=C(C(N)=O)C(=O)[C@@H](N(C)C)[C@@H]3[C@@H](O)[C@H]12,outcome,[3],inactive
O=C(O)C1(Cc2cccc(Nc3nccs3)n2)CCC(Oc2cccc(Cl)c2F)CC1 (stereo not drawn),outcome,[3],inactive
CC(C)(Cc1ccc2ccccc2c1)NC[C@@H](O)COc1cccc(Cl)c1C#N,AC50,[3],8.33 µM (active)
CCOC(=O)N[C@@H]1CC[C@@H]2[C@@H](C1)C[C@H]1C(=O)O[C@H](C)[C@H]1[C@H]2/C=C/c1ccc(-c2cccc(F)c2)cn1,outcome,[3],inactive
CNCc1ccc(-c2[nH]c3cc(F)cc4c3c2CCNC4=O)cc1,inhibition,[10]; at 0.5 µM,-36.2% (inactive) and -5.02% (inactive)
same,inhibition,[10]; [16],-29.2% and -1.4%
same,inhibition,[10]; [17],-44.8% and 9.17%
same,inhibition,[11]; at 0.5 µM,-4.75% (inactive) and 7.82% (inactive)
same,inhibition,[11]; [18],-19.4% and -2.99%
same,inhibition,[11]; [19],-1.52% and 19.2%
same,inhibition,[12]; at 0.5 µM,3.38% (inactive) and 18.2% (inactive)
same,inhibition,[12]; [20],-7.35% and 1.55%
same,inhibition,[12]; [21],-18.2% and 33.2%
same,inhibition,[13]; at 0.5 µM,-21.7% (inactive) and 11% (inactive)
same,inhibition,[13]; [22],-36.4% and 1.09%
same,inhibition,[13]; [23],-18.9% and -8.07%
same,inhibition,[14]; [24],7.87% and 16.2%
same,inhibition,[14]; at 0.5 µM,2.14% (inactive) and 11.2% (inactive)
same,inhibition,[14]; [25],1.67% and 2.25%
same,inhibition,[15]; at 0.5 µM,5.22% (inactive) and 8.56% (inactive)
same,inhibition,[15]; [26],-3.65% and 3.02%
same,inhibition,[15]; [27],2.06% and 7.11%
O=C(NOC[C@H](O)CO)c1ccc(F)c(F)c1Nc1ccc(I)cc1F,outcome,[4],inactive
CN(C[C@@H]1COCCO1)S(=O)(=O)Nc1ccc2ccc3ncc(-c4cnn(C)c4)cc3c(=O)c2c1,AC50,[3],2.63 µM (active)
COc1ccc(COc2cc3oc(=O)c4cc(C(C)O)ccc4c3cc2OC)cc1 (stereo not drawn),outcome,[3],inactive
CC(C)(C)OC(=O)Nc1ccc(-c2cc(C(=O)NCCCCCCC(=O)NO)no2)cc1,AC50,[3],1.86 µM (active)
same,inhibition,[10]; at 0.5 µM,-72.5% (inactive) and -77.6% (inactive)
same,inhibition,[10]; [16],-95.4% and -52.6%
same,inhibition,[10]; [17],-69.5% and -63.5%
same,inhibition,[11]; at 0.5 µM,9.94% (inactive) and 21.1% (inactive)
same,inhibition,[11]; [18],2.31% and 13%
same,inhibition,[11]; [19],19.2% and 51.1%
same,inhibition,[12]; at 0.5 µM,-1.75% (inactive) and 9.21% (inactive)
same,inhibition,[12]; [20],-25.1% and -31.2%
same,inhibition,[12]; [21],-18.4% and -19.7%
same,inhibition,[13]; at 0.5 µM,-15% (inactive) and -8.72% (inactive)
same,inhibition,[13]; [22],-1.56% and 8.91%
same,inhibition,[13]; [23],69.3% and 57.6%
same,inhibition,[14]; [24],81.5% and 72.3%
same,inhibition,[14]; at 0.5 µM,-3.45% (inactive) and 2.97% (inactive)
same,inhibition,[14]; [25],90.6% and 89.6%
same,inhibition,[15]; at 0.5 µM,10.3% (inactive) and 12.5% (inactive)
same,inhibition,[15]; [26],8.87% and 11.7%
same,inhibition,[15]; [27],7.42% and 16.9%
O=c1c2ccccc2nc2n1CCc1c-2[nH]c2ccccc12,period change,[5],0.11 h (inactive)
same,inhibition,[6],2% (inactive)
same,fluorescence ratio (interference),[7],1 (inactive)
same,outcome,[4],inactive
same,z-score,[9],1.2 (inactive)
O=C1C(CCC(O)c2ccc(F)cc2)C(c2ccc(O)cc2)N1c1ccc(F)cc1 (stereo not drawn),z-score,[9],-0.345 (inactive)
CN1CCN(c2cc(C(=O)Nc3ccc4c(c3)-c3c(c(C(N)=O)nn3-c3ccc(F)cc3)CC4)c(Cl)cn2)CC1,AC50,[3],14.8 µM (active)
CS(=O)(=O)N(Cc1ccco1)CC(O)Cn1c2ccccc2c2ccccc21 (stereo not drawn),outcome,[3],inactive
